Source: PubChem (several laboratories)
Smad3 inh: Smad3/FoxH1 peptide binding inhibitors, primary screen, biochemical, TR-FRET; AID 630, 2007; TR-FRET Smad3/Dy647-FoxH1 peptide binding, europium anti-His; inhibition, % at 25 µM; 88,000 tested, 0.29% active; Mothers against decapentaplegic homolog 3 (Homo sapiens), P84022;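 active = compounds that reduce the energy-transfer binding signal between the protein and its labelled peptide by more than half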
Target sequence (P84022 whole entry, looked up): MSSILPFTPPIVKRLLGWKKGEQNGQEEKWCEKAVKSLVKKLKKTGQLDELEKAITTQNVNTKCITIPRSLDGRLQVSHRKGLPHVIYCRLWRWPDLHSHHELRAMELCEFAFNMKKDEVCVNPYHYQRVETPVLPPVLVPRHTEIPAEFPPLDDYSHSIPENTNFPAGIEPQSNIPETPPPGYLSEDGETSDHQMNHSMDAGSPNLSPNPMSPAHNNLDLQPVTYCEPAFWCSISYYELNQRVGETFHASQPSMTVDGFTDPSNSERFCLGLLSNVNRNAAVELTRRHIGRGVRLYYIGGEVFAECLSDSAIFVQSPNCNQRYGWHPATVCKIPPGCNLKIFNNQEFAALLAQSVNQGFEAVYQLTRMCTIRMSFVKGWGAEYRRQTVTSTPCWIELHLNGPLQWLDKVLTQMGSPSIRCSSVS
Measles CPE: compounds protecting cells from measles virus cytopathic effect, primary screen, measles RdRp inhibitor project, single point, MLSMR library, absorbance; Measles virus-infected cells, CPE protection; protection (pct of control), % at 4 µM; 140,000 tested, 1.5% active; AID 841, 2007; in the data active = protection mostly above about 24%, no sharp cut-off; inactive = mostly below about 26%
MT1-MMP txn act: MT1-MMP promoter reporter activation – cell-based, luciferase luminescence, primary screen; HT1080 MT1-MMP promoter luciferase reporter, overnight; active compounds read high; activation factor at 10 µM; 86,000 tested, 0.16% active;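 active = activation factor of at least 2 for MT1-MMP transcription at 10 µM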
Numbers stand for hits; 0 = inactive; - = no result given; [ ] = another dose, or the depositor's remark. Hits are enriched below; roughly 1.7% of the tested compounds scored in any of these assays.

SMILES	Smad3 inh	Measles CPE	MT1-MMP txn act
Cc1cc(SCC(=O)NCCC2=CCCCC2)nc2ccccc12	-	0	-
N#CC[N+]1(Cc2ccccn2)CCCC1	0	-	-
FC(F)(F)c1cccc(Oc2ccc3c(C(F)(F)F)cc(C(F)(F)F)nc3n2)c1	-	0	-
CN1CCC[C@H]1c1cccnc1.O=C(O)c1ccccc1O.O=C([OH2+])c1ccccc1O.O=C([OH2+])c1ccccc1O.[Mn+2]	0	-	-
O=C(CN1C(=O)c2ccccc2S1(=O)=O)N1CCOCC1	0	0	2.1
Cc1nnc(Sc2nc3ccccc3o2)c2ccccc12	0	26	0
O=C(CN1C(=O)S/C(=C/c2cc(Br)cs2)C1=O)N1CCOCC1	-	0	-
CCOC(=O)c1cc2sccc2n1CC(=O)N1CCc2ccccc21	0	0	0
Cc1ccc(-c2nnc(Sc3nc4ccccc4o3)c3ccccc23)cc1	-	0	-
O=C(O)CCN1C(=S)CSC1=S	0	-	-
O=C(Nc1ccc2c(c1)oc1ccccc12)c1ccc2c(c1)OCO2	0	0	0
CC(=O)Nc1ccc(S(=O)(=O)NNC(=O)COc2cc(C)ccc2C(C)C)cc1	-	54	-
CCC/C=C(\CCC)C(NS(=O)(=O)c1cccs1)c1ccc(C(=O)OC)cc1 (stereo not given)	-	-	0
NC(N)=NC(N)=Nc1ccccc1 (tested in a mixture with another compound)	60.2	-	-
CS(=O)(=O)N(Cc1ccc(C(=O)NCCSCc2ccco2)cc1)c1ccccc1	0	0	0
COC(=O)c1nn(-c2ccc(Cl)cc2)c(=O)cc1Sc1ccccn1	-	28	-
Cc1nnn(C23CC4CC(CC(C(=O)NN)(C4)C2)C3)n1	-	33	-
N/C(=N\c1nc2c(c(=O)[nH]1)CCCC2)Nc1ccccc1	0	0	0
Cc1cc(Cc2cc(Cc3cc(C)cc(C(C)(C)C)c3O)c(C)cc2C)c(O)c(C(C)(C)C)c1	0	-	-
CSc1ccccc1NC(=O)CO/N=C(\C)c1cc2ccccc2o1	-	0	-
NNC(=O)CCSc1ccccc1	0	-	-
CC(=O)N1[C@H](Cc2ccccc2)C=C[C@]1(C)C(=O)O	-	-	0
O=C(CCSCCc1ccccn1)Nc1ccc(Cl)cn1	54[fluorescence artefact?]	0	0
O=C(NCc1cn2ccsc2n1)c1cccc(C(F)(F)F)c1	0	0	0
COc1ccc(C(=O)NC2CCCCCC2)cc1S(=O)(=O)N1CCCc2ccccc21	0	0	0
SMILES	Smad3 inh	Measles CPE	MT1-MMP txn act
COc1cccc2c(=O)n(CC(=O)Nc3ccccc3)ccc12	0	90	-
CC1=C(C(=O)OCc2ccccc2)C(c2ccc(Cl)cc2)NC(=O)N1CCCC(=O)O (stereo not given)	-	-	0
CS(=O)(=O)N1CCc2cc(-c3csc(NC(=O)Cc4ccccc4)n3)ccc21	0	118	0
C[C@@H]1c2ccccc2Cn2cc3c(c21)C(=O)c1cccc(OP(=O)(O)OCc2ccccc2)c1C3=O	0	-	-
CCCc1[nH]nc2c1C(c1ccncc1)C(C#N)=C(N)O2 (stereo not given)	0	0	0
CC(=O)C1=C(O)CCC1=NCCc1ccccc1	0	29	0
Cc1ccc(/C(N)=N/OC(=O)c2ccco2)cc1	0	0	0
Cc1ccc(C)c(C(=O)c2c(C)nc3sccn23)c1	0	0	0
CCCn1c(N2CCN(C)CC2)nc2c1c(=O)[nH]c(=O)n2C	0	0	0
Cc1ccc(CNC(=O)[C@H](C)[C@@H]2C[C@@]2(C)[C@@H](NC(=O)OCc2ccccc2)c2ccccc2)o1	-	-	0
COc1ccc(C(=O)NC2CCCCCC2)cc1S(=O)(=O)Nc1ccc(Br)cc1	0	32	0
OCCc1ccc(-c2ccc(Cl)cc2)o1	0	37	0
Cc1nc2ncnn2c(C)c1CCC(=O)N1CCc2ccccc21	0	40	0
Cc1cc(C(=O)CSc2nnnn2C)c(C)n1CCc1ccc(Cl)cc1	0	0	0
CS/C(=N/S(=O)(=O)c1ccc(C)cc1)c1ccccc1	-	18	-
CCCCOc1ccc(C(=O)N2CCCC2C(=O)O)cc1 (stereo not given)	-	48	0
O=C(NC1CCCCC1)NC1CC2CCC(C1)N2C(=O)NCc1ccccc1 (stereo not given)	0	0	0
Cc1ccc(S(=O)(=O)Nc2c3ccccc3nc(=O)n2-c2ccccc2)cc1	0	35	0
COc1cccc(NC(=O)N2CCC(N3CCCCC3)CC2)c1	0	0	0
C/C(=N\OCC(=O)NC12CC3CC(CC(C3)C1)C2)c1cc2ccccc2o1	-	19	-
COCCn1c(COc2ccc(C)cc2)nc2ccccc21	0	0	0
O=C1CC(c2ccccc2)n2nc(N3C(=O)CCC3=O)nc2N1 (stereo not given)	0	52.0	0
Cc1ncc(CO)c2cc(C(N)=O)c(=Nc3ccccc3)oc12	0	48	0
COc1ccccc1-n1c(SCC(=O)Nc2cccc(C)c2)nc2c(c1=O)SCC2	0	47	0
CC(=O)N/C(=N\OCc1ccccc1Cl)c1nonc1NC(C)=O	-	0	-
SMILES	Smad3 inh	Measles CPE	MT1-MMP txn act
CC1(C)[C@@H](CC(=O)O)CCC[C@H]1CC(=O)O	0	-	-
COc1cccc(CNC(=O)Nc2cccs2)c1	0	44	0
COC(=O)c1ccc(C(NC(=O)OCc2ccccc2)/C(C)=C/[C@@H](C)C(=O)N[C@@H](CO)Cc2ccccc2)cc1 (stereo not given in full)	-	-	0
O=c1nc2ccccc2c(NS(=O)(=O)c2ccccc2)n1-c1ccccc1	-	0	-
CCCn1c(=O)c(C(=O)Nc2cnccn2)c(O)c2ccccc21	0	-	0
CCS(=O)(=O)N1Cc2ccccc2CC1C(=O)N1CCN(c2ccccc2)CC1 (stereo not given)	0	62	0
O=C(CSCc1ccc(F)cc1)N1CCN(c2ccc(F)cc2)CC1	0	0	0
CCOC(=O)Cc1nn2c(=O)cc(C)nc2s1	0	46	0
O=c1cc(-c2ccc(Cl)c(Cl)c2)[nH][nH]1	0	0	0
c1coc(-c2nc3c([nH]2)CCc2nonc2-3)c1	0	0	0
COc1ccc(Cc2ccccc2C(=O)O)c2ccccc12	0	-	-
CCOCC(=O)N1CCc2ccccc21	-	0	0
CCCc1cc2c(OC(=O)CC)c(-c3ccc(C(=O)OCC)o3)c(=O)oc2cc1OC	-	0	-
Cc1ccc2[nH]c3c(N4CCOCC4)ncnc3c2c1	0	0	0
CCOc1cc(C(=O)Nc2ccc(NC(C)=O)cc2)ccc1OCC(=O)N1CCCCC1	-	0	-
c1ccc2c(CSCc3cccc4ccccc34)cccc2c1	0	-	-
CNC(=S)NNC(=O)CCn1nc(C)c(Br)c1C	-	0	-
COc1cccc(/C=C2\N=C3CCCCCN3C2=O)c1	0	36	0
CS(=O)(=O)N(Cc1ccc(C(=O)NCc2ccco2)cc1)c1ccccc1	0	34	0
Clc1cccc(Cl)c1/C=N\Nc1nccs1	-	0	-
Cc1cc([N+](=O)[O-])c(C)c(Br)c1C	0	-	-
C/C(=N\[N-]C(=[SH+])SCc1ccccc1)c1ccccn1.[Cl][Cu]	81	-	-
CCNC(=S)N/N=C/c1cn(Cc2ccc(F)cc2)c2ccccc12	-	29	-
CC1Oc2ccccc2N(CC(=O)c2cccc(Cl)c2)C1=O (stereo not given)	-	0	0
